# Unmarked numbers belong to inactive results.
# Columns and labels:
# Assay in all cases: log2 ratio of Biotin-Ahx-Ub-VS probe labelling (fragment/DMSO); higher = less target engagement (more negative = stronger competition), active = hit call of the paper (q ≤ 0.05, log2 ratio ≤ -1)
# Conditions in all cases: compound concentration: 200 uM; treatment time: 3 h
# [1] = molecular target: T1, OTUD6B (UniProt Q8N6M0)
# T1 sequence (whole entry): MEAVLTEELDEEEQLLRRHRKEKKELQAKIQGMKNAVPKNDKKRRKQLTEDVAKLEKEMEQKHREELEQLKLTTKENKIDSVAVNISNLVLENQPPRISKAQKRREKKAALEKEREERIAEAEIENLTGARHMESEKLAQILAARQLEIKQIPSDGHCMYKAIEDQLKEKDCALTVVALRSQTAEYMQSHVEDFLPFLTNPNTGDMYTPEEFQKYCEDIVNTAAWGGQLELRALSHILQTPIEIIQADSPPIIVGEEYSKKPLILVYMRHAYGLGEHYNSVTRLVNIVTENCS
# Summary of the method: (§1)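 Average log2 ratios of fragment over vehicle were obtained by unpaired t-test from global-median-normalised Spectronaut label-free quantities. Proteins with ≥2 unique peptides were included. HEK293T lysate (495 µg per sample) was treated in triplicate with fragment at 200 µM or vehicle for 3 h, then with Biotin-Ahx-Ub-VS at 0.5 µM final for 1 h, and labelled DUBs were NeutrAvidin-enriched and run by diaPASEF LC-MS/MS.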
# [2] = molecular target: T2, OTUD7B (UniProt Q6GQQ9)
# T2 sequence (whole entry): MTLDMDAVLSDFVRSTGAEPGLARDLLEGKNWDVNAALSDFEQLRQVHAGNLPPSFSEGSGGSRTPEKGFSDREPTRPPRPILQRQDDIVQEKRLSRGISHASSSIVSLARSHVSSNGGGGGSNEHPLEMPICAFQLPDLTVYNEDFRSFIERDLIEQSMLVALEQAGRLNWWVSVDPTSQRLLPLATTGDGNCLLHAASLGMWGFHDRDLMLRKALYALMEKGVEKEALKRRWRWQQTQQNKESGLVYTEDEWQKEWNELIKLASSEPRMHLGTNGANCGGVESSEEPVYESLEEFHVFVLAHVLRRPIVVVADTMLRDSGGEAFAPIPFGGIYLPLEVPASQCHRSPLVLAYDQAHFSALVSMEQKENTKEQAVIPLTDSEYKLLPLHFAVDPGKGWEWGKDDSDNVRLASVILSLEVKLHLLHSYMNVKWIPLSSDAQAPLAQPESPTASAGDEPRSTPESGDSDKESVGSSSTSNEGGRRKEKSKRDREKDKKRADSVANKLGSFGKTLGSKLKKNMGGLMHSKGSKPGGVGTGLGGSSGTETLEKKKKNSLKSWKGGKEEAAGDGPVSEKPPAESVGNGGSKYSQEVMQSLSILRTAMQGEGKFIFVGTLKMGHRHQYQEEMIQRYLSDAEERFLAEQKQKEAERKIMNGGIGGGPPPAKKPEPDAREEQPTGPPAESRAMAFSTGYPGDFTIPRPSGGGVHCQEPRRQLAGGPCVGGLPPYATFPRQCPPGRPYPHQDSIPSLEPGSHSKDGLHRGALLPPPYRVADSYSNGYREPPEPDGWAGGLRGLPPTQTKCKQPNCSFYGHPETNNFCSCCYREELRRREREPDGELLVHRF
# Summary of the method: as §1
# [3] = molecular target: PRPF8 (UniProt Q6P2Q9)
# Summary of the method: as §1
# [4] = molecular target: T3, PSMD7 (UniProt P51665)
# T3 sequence (whole entry): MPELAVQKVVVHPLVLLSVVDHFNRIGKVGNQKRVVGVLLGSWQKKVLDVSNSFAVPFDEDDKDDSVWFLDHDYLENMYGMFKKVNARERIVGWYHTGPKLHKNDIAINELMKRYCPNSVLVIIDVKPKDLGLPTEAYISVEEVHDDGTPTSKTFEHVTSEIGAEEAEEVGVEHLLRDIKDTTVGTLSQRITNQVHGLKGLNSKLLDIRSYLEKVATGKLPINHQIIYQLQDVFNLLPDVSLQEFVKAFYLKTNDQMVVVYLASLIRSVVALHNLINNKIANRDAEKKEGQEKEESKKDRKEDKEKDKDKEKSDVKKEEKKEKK
# Summary of the method: as §1
# [5] = molecular target: UCHL1 (UniProt P09936)
# Summary of the method: as §1
# [6] = molecular target: T4, UCHL3 (UniProt P15374)
# T4 sequence (whole entry): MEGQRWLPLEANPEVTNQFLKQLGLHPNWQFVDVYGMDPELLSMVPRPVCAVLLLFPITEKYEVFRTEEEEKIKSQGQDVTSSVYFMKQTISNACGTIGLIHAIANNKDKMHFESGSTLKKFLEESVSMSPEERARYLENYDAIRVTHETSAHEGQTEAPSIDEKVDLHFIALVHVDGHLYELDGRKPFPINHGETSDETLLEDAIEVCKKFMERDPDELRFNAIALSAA
# Summary of the method: as §1
# [7] = molecular target: T5, UCHL5 (UniProt Q9Y5K5)
# T5 sequence (whole entry): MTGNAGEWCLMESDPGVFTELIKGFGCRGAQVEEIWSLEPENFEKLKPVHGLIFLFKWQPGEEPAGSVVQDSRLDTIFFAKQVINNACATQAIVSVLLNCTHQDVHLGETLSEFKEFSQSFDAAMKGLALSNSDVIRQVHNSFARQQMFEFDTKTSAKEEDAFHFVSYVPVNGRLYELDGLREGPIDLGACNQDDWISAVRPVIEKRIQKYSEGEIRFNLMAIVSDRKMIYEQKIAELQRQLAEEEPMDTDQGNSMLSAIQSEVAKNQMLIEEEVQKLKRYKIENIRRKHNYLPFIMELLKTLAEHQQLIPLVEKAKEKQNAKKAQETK
# Summary of the method: as §1
# [8] = molecular target: USP10 (UniProt Q14694)
# Summary of the method: as §1
# [9] = molecular target: T6, USP15 (UniProt Q9Y4E8)
# T6 sequence (whole entry): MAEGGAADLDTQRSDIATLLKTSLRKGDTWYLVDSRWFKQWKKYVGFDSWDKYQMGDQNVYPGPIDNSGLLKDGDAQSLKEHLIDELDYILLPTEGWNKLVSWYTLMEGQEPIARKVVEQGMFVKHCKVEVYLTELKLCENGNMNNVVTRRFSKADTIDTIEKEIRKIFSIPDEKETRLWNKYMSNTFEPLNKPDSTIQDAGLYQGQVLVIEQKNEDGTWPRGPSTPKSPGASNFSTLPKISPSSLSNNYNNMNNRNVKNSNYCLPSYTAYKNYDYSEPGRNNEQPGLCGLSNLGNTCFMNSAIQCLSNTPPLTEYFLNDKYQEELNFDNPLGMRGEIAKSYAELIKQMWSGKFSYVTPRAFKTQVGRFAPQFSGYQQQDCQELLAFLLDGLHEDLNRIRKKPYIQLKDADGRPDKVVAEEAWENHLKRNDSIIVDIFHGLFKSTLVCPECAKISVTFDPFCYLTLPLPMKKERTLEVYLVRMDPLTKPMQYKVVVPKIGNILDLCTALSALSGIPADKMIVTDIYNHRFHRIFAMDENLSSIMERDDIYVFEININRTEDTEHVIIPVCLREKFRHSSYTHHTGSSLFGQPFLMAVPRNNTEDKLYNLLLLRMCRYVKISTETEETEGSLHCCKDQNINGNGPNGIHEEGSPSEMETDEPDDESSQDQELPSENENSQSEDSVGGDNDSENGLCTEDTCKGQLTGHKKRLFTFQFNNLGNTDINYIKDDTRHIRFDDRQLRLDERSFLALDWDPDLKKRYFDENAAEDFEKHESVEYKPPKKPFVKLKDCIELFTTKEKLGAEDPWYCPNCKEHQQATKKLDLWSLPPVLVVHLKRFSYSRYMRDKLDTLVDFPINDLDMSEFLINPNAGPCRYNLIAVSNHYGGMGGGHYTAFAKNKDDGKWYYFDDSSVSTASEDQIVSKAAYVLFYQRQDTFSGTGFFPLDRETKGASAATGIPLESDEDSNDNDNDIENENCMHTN
# Summary of the method: as §1
# [10] = molecular target: USP16 (UniProt Q9Y5T5)
# Summary of the method: as §1
# Chain of USP10 (Q14694 whole entry): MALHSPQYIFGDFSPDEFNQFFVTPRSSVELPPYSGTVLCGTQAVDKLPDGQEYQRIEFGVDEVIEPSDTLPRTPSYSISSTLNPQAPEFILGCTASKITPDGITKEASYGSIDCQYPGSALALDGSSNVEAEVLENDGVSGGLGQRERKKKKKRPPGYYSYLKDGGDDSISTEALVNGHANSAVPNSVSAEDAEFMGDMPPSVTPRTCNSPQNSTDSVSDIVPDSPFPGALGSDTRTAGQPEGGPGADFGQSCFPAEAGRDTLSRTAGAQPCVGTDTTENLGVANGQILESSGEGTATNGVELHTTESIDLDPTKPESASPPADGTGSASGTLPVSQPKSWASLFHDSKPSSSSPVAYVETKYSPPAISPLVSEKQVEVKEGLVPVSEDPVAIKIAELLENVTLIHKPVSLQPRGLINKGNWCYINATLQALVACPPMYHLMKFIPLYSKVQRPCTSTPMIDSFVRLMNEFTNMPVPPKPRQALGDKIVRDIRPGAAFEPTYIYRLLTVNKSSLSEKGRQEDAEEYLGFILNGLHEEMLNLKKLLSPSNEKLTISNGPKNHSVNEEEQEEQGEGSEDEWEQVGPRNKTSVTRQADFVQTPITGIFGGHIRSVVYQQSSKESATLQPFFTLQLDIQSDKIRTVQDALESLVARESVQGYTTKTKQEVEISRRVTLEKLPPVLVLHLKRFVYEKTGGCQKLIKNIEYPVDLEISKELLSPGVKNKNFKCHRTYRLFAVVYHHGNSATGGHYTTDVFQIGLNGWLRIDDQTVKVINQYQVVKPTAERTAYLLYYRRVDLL
# Chain of USP16 (Q9Y5T5 whole entry, looked up): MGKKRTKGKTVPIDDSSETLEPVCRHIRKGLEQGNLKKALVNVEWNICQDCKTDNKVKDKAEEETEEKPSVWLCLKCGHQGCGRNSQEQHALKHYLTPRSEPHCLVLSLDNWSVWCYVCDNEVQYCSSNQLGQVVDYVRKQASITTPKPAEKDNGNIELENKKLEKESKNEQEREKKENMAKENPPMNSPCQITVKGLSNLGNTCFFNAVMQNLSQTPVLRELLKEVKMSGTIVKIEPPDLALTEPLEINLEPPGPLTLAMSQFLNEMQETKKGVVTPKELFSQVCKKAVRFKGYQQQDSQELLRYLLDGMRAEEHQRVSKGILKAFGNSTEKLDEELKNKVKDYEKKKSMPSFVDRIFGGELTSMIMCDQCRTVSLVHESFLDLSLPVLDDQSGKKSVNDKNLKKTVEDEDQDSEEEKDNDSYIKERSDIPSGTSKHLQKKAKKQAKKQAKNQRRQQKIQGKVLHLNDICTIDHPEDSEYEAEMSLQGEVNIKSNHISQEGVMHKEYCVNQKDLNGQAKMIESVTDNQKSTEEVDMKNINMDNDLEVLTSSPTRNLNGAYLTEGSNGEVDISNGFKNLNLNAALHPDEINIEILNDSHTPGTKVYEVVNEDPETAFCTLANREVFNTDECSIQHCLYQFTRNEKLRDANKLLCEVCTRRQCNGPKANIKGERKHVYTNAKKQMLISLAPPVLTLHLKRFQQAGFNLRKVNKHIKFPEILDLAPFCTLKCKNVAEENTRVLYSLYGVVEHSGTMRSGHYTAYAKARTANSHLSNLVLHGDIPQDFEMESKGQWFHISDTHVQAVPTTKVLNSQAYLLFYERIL
# Chain of UCHL1 (P09936 whole entry, looked up): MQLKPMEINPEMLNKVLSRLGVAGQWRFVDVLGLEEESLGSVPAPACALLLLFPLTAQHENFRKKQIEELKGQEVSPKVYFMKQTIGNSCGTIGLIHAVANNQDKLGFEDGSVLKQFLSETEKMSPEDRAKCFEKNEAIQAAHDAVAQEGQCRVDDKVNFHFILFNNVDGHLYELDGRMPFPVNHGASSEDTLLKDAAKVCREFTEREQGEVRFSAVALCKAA
smiles,measurement,setting,value
Cc1nc(CN2CCN(C(=O)CCl)CC2)cs1,log2 ratio of Biotin-Ahx-Ub-VS probe labelling,[1],-0.238
same,log2 ratio of Biotin-Ahx-Ub-VS probe labelling,[2],-0.265
same,log2 ratio of Biotin-Ahx-Ub-VS probe labelling,[3],0.211
same,log2 ratio of Biotin-Ahx-Ub-VS probe labelling,[4],-0.333
same,log2 ratio of Biotin-Ahx-Ub-VS probe labelling,[5],-1.72 (active)
same,log2 ratio of Biotin-Ahx-Ub-VS probe labelling,[6],-0.051
same,log2 ratio of Biotin-Ahx-Ub-VS probe labelling,[7],-0.0894
same,log2 ratio of Biotin-Ahx-Ub-VS probe labelling,[8],-0.0627
same,log2 ratio of Biotin-Ahx-Ub-VS probe labelling,[9],-0.32
same,log2 ratio of Biotin-Ahx-Ub-VS probe labelling,[10],-0.55

# From the supplement of paper PMC11732987, “Enantioselective OTUD7B fragment discovery through chemoproteomics screening and high-throughput optimisation” (Communications Chemistry, 2025)
